Screening results from PubChem BioAssay.
Nrf2 activator = qHTS of Nrf2 Activators. AREc32 ARE-luciferase reporter (MCF7-derived line), luminescence, 24 h. Potency, µM (highest dose often 46.1 µM), without a hit: at the top dose activation, most hits filed as activators. hit rate 0.31% among 410,000; note: potency is the fitted concentration of half-maximal effect; % of control where 0% means no effect; nearly all actives have a fitted effect of over 65% in size
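AREc32 cells carrying an ARE-driven firefly luciferase reporter were seeded at 1000 cells/well in OPTI-MEM with 5% FBS, then exposed to compound for 24 hr at 37 deg C. Luminescence was read with Steady-Glo after 30 min at RT.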
miR-21 act = qHTS Assay for Modulators of miRNAs and/orActivators of miR-21; AID 2288, 2010; Potency, µM (highest dose often 38.3 µM), for the others: at the top dose activity change, positive = activation, hits mostly activators; 340,000 tested, under 10 active; HeLa miR-21 FLuc reporter, luciferase, 48 h;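 note: % of control where 0% means no effect; miR-21 action dims this reporter so a rising signal means less miR-21 action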
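Compounds were titrated across several concentrations (up to approximately 40 uM) and incubated 48 hours with HeLa miR-21-FLuc reporter cells (miR-21 target sequence downstream of FLuc, endogenous miR-21). Readout was firefly luciferase luminescence after lytic detection reagent.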
Mito fusion act = qHTS Assay for Small Molecule Inhibitors of Mitochondrial Division or Activators of Mitochondrial Fusion. hit rate 0.23% among 320,000. AID 485298, 2010. Potency, µM (doses to about 46.1 µM), for inactives: at the top dose growth rescue (activation), most hits filed as activators. S. cerevisiae fusion-defective mutant growth rescue, CellTiterGlo 48 h; note: potency is the fitted concentration of half-maximal effect; % of control where 0% means no effect; nearly all actives have a fitted effect of over 45% in size
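Read-out: ATP-based luminescence (CellTiterGlo, 10 min ambient) reporting growth of fusion-defective ts yeast after 48 hours at 37C on glycerol/ethanol YPEG medium in the presence of compound.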
Nrf2 block = Nrf2 qHTS screen for inhibitors; A549 ARE-Fluc reporter, luciferase luminescence, 18-24 h; Potency, µM (series often up to 46 µM), for the others: at the highest dose activity change, negative = inhibition, usual class: inhibitors; hit rate 2.1% among 360,000; AID 504444, 2011; note: potency is the fitted concentration of half-maximal effect; % is set by controls: 0 for no effect and ±100 for the full control effect; nearly all actives have a fitted effect of over 60% in size
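Nrf2 activity is the BugLite luminescence, read 15 min after reagent at room temperature, following CellTiter-Fluor cytotoxicity readout (30 min, 37C). Compound titrations were applied for 18-24 h to 5000 A549 ARE_Fluc cells/well in 5% FBS OPTI-MEM.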
A549 viability = Nrf2 qHTS screen for inhibitors: counterscreen for cytotoxicity; A549 ARE-Fluc cells, CellTiter-Fluor viability, 18-24 h; hit rate 0.16% among 390,000; Potency, µM (doses to about 46 µM), inactives show at the highest dose activity change, negative = cytotoxicity, most hits filed as inhibitors; note: potency is the fitted concentration of half-maximal effect; % is set by controls: 0 for no effect and ±100 for the full control effect
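A549 ARE-Fluc cells in 5% FBS OPTI-MEM, 5000 cells/well, rested 2 h then exposed to compounds in concentration-response for 18-24 h at 37 °C. Viability by CellTiter-Fluor fluorescence (Ex 405/Em 525) after 30 min; luciferase luminescence (BugLite, 15 min, RT) read afterwards.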
The depositor's hits bear a star; ? = inconclusive; . = no result shown. Shown are actives, neighbours in structure and some others; about 2.3% of the full set was active somewhere. Calls come from the whole dose curve; as a rule, active = well fitted curve in the direction sought with a large enough effect; inconclusive = small, poorly fitted or top-dose-only effect, or another doubt; inactive = no such curve, though single readings can be large; an effect the other way counts as inactive or inconclusive.

SMILES	Nrf2 activator	miR-21 act	Mito fusion act	Nrf2 block	A549 viability
CC(C)(C)C(=O)Nc1ccc(-c2nc3ccccc3s2)cc1	-3%	?	.	2.6µM*	1%
Cc1cc(-c2ccc(S(=O)(=O)Nc3cccc(Cl)c3C)cc2)on1	-1%	25%	.	?	-10%
CN1C2CC(OC(=O)[C@H](CO)c3ccccc3)CC1C1OC12 (stereo partly specified)	.	.	-16%	.	.
CNc1nc2c(c(=O)n(C)c(=O)n2C)n1Cc1ccccc1	1%	5%	-1%	7.3µM*	-16%
CCCCn1c(CN2CCN(c3cccc(Cl)c3)CC2)nc2c1c(=O)n(C)c(=O)n2C	0%	5%	27%	?	-21%
CCCn1c(CN2CCN(c3cccc(Cl)c3)CC2)nc2c1c(=O)n(C)c(=O)n2C	0%	10%	5%	18µM*	-26%
Cc1ccccc1-c1nc(CS(=O)(=O)CC(=O)NCCCc2ccccc2)c(C)o1	0%	14%	.	21µM*	?
O=C(CCl)N(c1ccccc1)C1CCS(=O)(=O)C1 (stereo unspecified)	-3%	?	-2%	23µM*	?
CCOC(=O)C1=C(C)N=C2c3ccccc3C(=O)C2C1c1ccc(Cl)cc1 (stereo unspecified)	8%	9%	2%	?	16µM*
Cc1ccc(NS(=O)(=O)c2ccc3c(c2)CCC(=O)N3)cc1F	.	.	.	-13%	1%
COc1ccc(NC(=O)CSc2nc(=O)n(CCN3CCOCC3)c3c2CCC3)cc1	0%	.	-6%	0%	-4%
COc1ccc2c(c1)CCc1c(C(=O)Nc3c(C)nn(Cc4ccc(Cl)cc4)c3C)noc1-2	0%	19%	.	-13%	-2%
Cn1c(=O)n(C)c2cc(NS(=O)(=O)c3ccc(C(C)(C)C)cc3)c(NCc3ccccc3)cc21	19%	-40%	.	10µM*	?
N#Cc1c(Cl)nsc1NC(=O)c1ccccc1	3%	19%	25%	2.6µM*	?
Cc1sc(NC(=O)CN2CCCC2)nc1-c1ccc2c(c1)CCN2C(=O)c1cccc(F)c1	7%	23%	-24%	23µM*	?
CC1CC1C(=O)Nc1nc(-c2ccc(Cl)s2)cs1 (stereo unspecified)	5%	-5%	13%	23µM*	2%
Nc1nc(=O)n(C2OC(CO)C(O)C2O)cc1F (stereo unspecified)	1%	.	.	.	.
Cc1ccc(C)c(NS(=O)(=O)c2ccc3c4c(cccc24)C(=O)N3)c1	-5%	?	.	18µM*	-2%
Cc1ccc(N(C(C)C(=O)Nc2cc(Cl)ccc2Oc2ccccc2)S(C)(=O)=O)cc1 (stereo unspecified)	2%	22%	-1%	21µM*	0%
COc1cccc(/C=N/NC(N)=S)c1OCc1cccc(Cl)c1	3%	?	?	16µM*	-20%
CCCn1nc(NC(=O)c2cccs2)c2cc3ccccc3nc21	0%	0%	1%	18µM*	.
Cc1nn(Cc2cccc(F)c2)c(C)c1NC(=O)c1ccc(COc2ccccc2Cl)cc1	0%	?	25%	10µM*	?
O=C(C1CCCN(S(=O)(=O)c2ccc(Br)s2)C1)N1CCN(c2ccc(F)cc2)CC1 (stereo unspecified)	1%	-1%	.	?	-2%
CCOC(=O)C1=NNC(C(=O)c2ccccc2)C1c1ccc(Cl)cc1 (stereo unspecified)	4%	-2%	19%	?	-8%
CCCN(CCC)S(=O)(=O)c1ccc(C(=O)Nc2nnc(CSC)o2)cc1	0%	25%	1%	9.2µM*	-18%
SMILES	Nrf2 activator	miR-21 act	Mito fusion act	Nrf2 block	A549 viability
O=c1ccc2cc(S(=O)(=O)Nc3ccc(F)cc3)ccc2o1	3%	0%	19%	?	-15%
COc1ccc(-n2c(SCC(=O)Nc3ncc(Cl)cc3Cl)nc3ccccc32)cc1	.	16%	3%	.	.
COC(=O)c1[nH]c2c(c1C)C(=O)CC(c1ccc(OC)c(OC)c1)C2 (stereo unspecified)	0%	-3%	-2%	?	-4%
CNC(=O)COc1ccccc1C(=O)Nc1ccc2c(c1)oc1ccccc12	-2%	-17%	2%	7.3µM*	2%
Cc1ccccc1Nc1c(-c2cccs2)nc2cccc(C)n12	10%	13%	.	5%	7%
CCCCNC(=O)Cn1c(SCc2cccc(C)c2)nc2ccncc21	.	.	.	?	7%
CC(=O)Nc1sc(C)c(C)c1CN1CCN(Cc2ccccc2)CC1	0%	1%	4%	4%	0%
CC(=O)c1ccc(-c2cc(C3C4C=CCC(C)C4C(=O)N3Cc3ccccc3)ccc2F)cc1 (stereo unspecified)	.	.	.	?	-13%
COc1ccc2c(c1)c1nnc(SC(C)C)nc1n2C	.	.	.	?	-1%
Cc1ccc(S(=O)(=O)N2CCN(c3cc4c(cc3[N+](=O)[O-])n(C)c(=O)n4C)CC2)cc1	6%	1%	1%	?	0%
Cc1ccc(S(N)(=O)=O)cc1NC(=O)/C=C/c1cccs1	13µM*	0%	-1%	.	-5%
O=[N+]([O-])c1cc(-n2cnnn2)ccc1N1CCC(Cc2ccccc2)CC1	0%	-11%	-8%	10µM*	?
COc1ccc(-c2nc(-c3ccccc3)c(-c3cc([N+](=O)[O-])ccc3C)[nH]2)cc1O	4%	22%	-11%	1%	-22%
COC(=O)c1sc2cccc(F)c2c1S(=O)(=O)Nc1cc(OC)cc(OC)c1	?	6%	.	17%	10%
C/C(=N\NC(=S)NC1CCCCC1)c1ccc(OC(F)F)cc1OC(F)F	5%	4%	-2%	21µM*	-14%
COCCNc1ccc(-c2nc(-c3ccccn3)no2)cc1[N+](=O)[O-]	1%	-8%	.	?	-2%
Cc1ccccc1N1CCN(c2ncnc3c2cnn3Cc2ccc(Cl)cc2)CC1	8%	14%	22%	18µM*	-6%
CCCOc1ccc(C(=O)Nc2ccc(S(=O)(=O)NC3=NCCCCC3)cc2)cc1	2%	.	12%	18µM*	-9%
C=CCc1cccc(C=Nc2cc(Br)ccc2O)c1O	6.3µM*	1%	17%	?	-17%
COc1cccc(-n2c(=O)c3c(C)c(C(=O)N(C)C)sc3n(Cc3ccc(F)cc3Cl)c2=O)c1	-1%	-9%	.	.	-15%
CC(C)OC(=O)C(C(=O)C(F)(F)F)c1cc(NS(=O)(=O)c2ccc3c4c(cccc24)C(=O)N3)ccc1O (stereo unspecified)	4%	-10%	.	9%	-3%
CCCC1O[C@@H]2C[C@H]3[C@@H]4CCC5=CC(=O)C=C[C@]5(C)[C@H]4[C@@H](O)C[C@]3(C)[C@]2(C(=O)CO)O1 (stereo partly specified)	0%	-23%	15%	?	-16%
Cc1ccccc1C(=O)Nc1ccc2oc(-c3ccc(Cl)c(Cl)c3)nc2c1	-1%	-16%	.	-11%	-1%
